This is a sample that favours compounds with a hit; in the whole collection about 21% have one here.
NS1 function inh = influenza NS1 inhibition; Potency, µM (highest dose often 46.1 µM); 0.4% of 270,000 active; further: actives are rising curves; nearly all actives have a fitted effect of over 50% in size
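In this qHTS, NS1 from influenza A is expressed in budding yeast, where it slows growth. Cells are switched from glucose to 2% galactose medium (pH 6.0, -URA), treated with compound, and growth recovery is read at OD600.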
Pf growth 96h = inhibits malaria parasite growth, 96 h; AID 504834; 6.9% of 320,000 active; Potency, µM (series often up to 28.7 µM), actives largely listed as inhibitors; P. falciparum luciferase reporter growth, 96 h; active means well fitted inhibition curve with a large enough effect; inconclusive means small, poorly fitted or top-dose-only effect, or another doubt; inactive means no such curve, though single readings can be large or run the other way
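Two parasite generations (96 h, 37 C, 5% CO2) of compound exposure in infected erythrocytes (0.05% parasitemia, 2% hematocrit). Luciferase-reporter P. falciparum; decreased luminescence indicates inhibited growth, aimed at apicoplast-acting delayed death.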
SARS PLP yeast = blocks SARS-CoV papain-like protease in a yeast assay; S. cerevisiae expressing SARS-CoV PLpro, growth rescue; Potency, µM (titrated, usually from 32.9 µM), actives largely listed as activators; 0.19% of 330,000 active; further: nearly all actives have a fitted effect of over 55% in size
Shiga toxin inh = Shiga toxin inhibition; Vero cells, Shiga toxin protein synthesis inhibition reporter; inhibition, % at 38.7 µM; 9.2% of 290,000 active; in the data active means inhibition mostly above about 28%, no sharp cut-off; inactive means mostly below about 43%
CHX counter = counter-screen hit for Shiga toxin inhibitors, cycloheximide; cell reporter, cycloheximide protein synthesis inhibition counterscreen; max response, %; 12% of 300,000 active; AID 2314; in the data active means max response mostly above about 13%, no sharp cut-off; inactive means mostly below about 14%; further: read at 38.3 µM for the half of the compounds with a filed dose
Pf growth 48h = P. falciparum growth inhibition at 48 hours (one generation) | P. falciparum luciferase growth in erythrocytes, 48 h | Potency, µM (top dose mostly 28.7 µM), hits mostly inhibitors | 5.9% of 310,000 active; active means well fitted inhibition curve with a large enough effect; inconclusive means small, poorly fitted or top-dose-only effect, or another doubt; inactive means no such curve, though single readings can be large or run the other way
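First compound was added to culture medium, then infected red cells at 0.1% parasitemia and 2% hematocrit (final). After incubation at 37 C under 5% CO2, luciferase detection reagent was dispensed and light output recorded.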
Hits are given with their value; 0 = inactive; ? = inconclusive; - = not tested or not shown; + = active, no number; [ ] = dose if it differs, or a comment. Unless noted, the call rests on the fitted dose curve.

SMILES	NS1 function inh	Pf growth 96h	SARS PLP yeast	Shiga toxin inh	CHX counter	Pf growth 48h
CSc1ccccc1NC(=O)CN(C)C(=O)c1ccc(-n2cccn2)cc1	-	0	0	-	-	0
CCN(CC)S(=O)(=O)c1ccc(N2CCOCC2)c(NC(=O)CNCCc2ccccc2)c1	0	?	0	0	0	?
Cc1ccc(S(=O)(=O)N2CCN(C(=O)c3ccc(N4CCCC4)c([N+](=O)[O-])c3)CC2)cc1	0	8.28µM	0	0	0	?
CN=C(Nc1ccc(C)c(C)c1)SC1CC(=O)N(c2ccc(OC)cc2)C1=O (configuration not stated)	0	0	0	0	0	12µM
COc1ccccc1N1CCN(C(=O)c2ccccc2Oc2ccccc2)CC1	0	?	0	0	0	13µM
Cc1ccc2[nH]c3c(=O)n4c(nc3c2c1)SCC4	-	?	0	0	24	0
Fc1ccc(-c2ccnc(=S)[nH]2)cc1	0	0	0	0	0	0
COc1ccc(-c2nc(N)n(C(=O)c3ccco3)n2)cc1	-	0	0	0	0	0
O=C(c1ccccc1)C1NC1c1ccccc1 (configuration not stated)	0	0	0	47	61	0
O=C(NCCc1ccccc1)C(=O)Nc1ccc2c(c1)OCCO2	-	?	0	74.0	27.4	0
CC(=O)Nc1ccc(C(=O)Nc2ccc3c(c2)OCCO3)cc1	0	?	0	42	27	-
Nc1ccccc1C(=O)Nc1ccc(Cl)cc1Cl	0	0	0	127	33	0
CCCc1nc2c([nH]1)c(=O)n(C)c(=O)n2C	0	0	0	0	0	0
Cc1ccc(NC(=O)C2CCN(S(=O)(=O)c3ccc4c(c3)CC(C)N4C(=O)C3CCC3)CC2)nc1 (configuration not stated)	0	?	0	0	0	?
C/C(=N\NC(=O)c1ccc(C(=O)N/N=C(\C)c2ccco2)o1)c1ccco1	0	2.62µM	0	0	0	?
O=c1[nH]c(SCc2ccccc2F)nc2ccccc12	0	0	0	0	0	0
OCCCNc1cc(-c2ccccc2)nc2cc(-c3ccc(F)cc3)nn12	0	0	0	-	0	?
CCCn1c(-c2ccc(OC)cc2)nc2nc3ccccc3nc21	0	3.7µM	0	0	0	0
Cn1cc(CN2CCN(c3ncccn3)CC2)c(-c2cccc(Cl)c2)n1	0	0	0	0	0	0
O=C1CC(NCCN2CCOCC2)C(=O)N1Cc1ccc(N2CCCC2=O)cc1 (configuration not stated)	0	4.1µM	0	0	0	0
COc1ccc(C(=O)CCC(=O)NC2=NCCS2)cc1	0	0	0	0	0	0
COC(=O)c1cccc(Nc2nc3ccccc3nc2C)c1	0	-	0	0	0	0
Cc1cc(C)cc(-n2c(C)cc(/C=N/NC(=O)c3ccncc3)c2C)c1	0	?	0	0	0	?
CCCCCCCCCCCCCCCCOP(=O)([O-])OCC[N+](C)(C)C	-	7.6µM	-	-	-	?
COc1ccc(OCc2cc(C(=O)NC3CCc4ccccc43)no2)c(Cl)c1 (configuration not stated)	0	10.4µM	?	0	0	0
SMILES	NS1 function inh	Pf growth 96h	SARS PLP yeast	Shiga toxin inh	CHX counter	Pf growth 48h
Cc1cc(=O)[nH]c(SCC(=O)Nc2ccc(Br)cc2)c1C#N	0	15µM	0	0	0	-
CN(C)CCN1C(=O)CC[C@]2(C)C1=CC[C@@H]1[C@@H]2CC[C@]2(C)[C@H]1CC[C@]2(C)O	0	-	-	-	-	-
N#Cc1c(Cl)nsc1NC(=O)c1ccccc1	-	0	0	132	31	?
c1coc(-c2nc3nc4ccccc4nc3n2CC2CCCO2)c1 (configuration not stated)	0	0	0	0	0	-
CCc1ccc(CNCCSc2nnnn2C)cc1	0	0	0	0	0	-
COc1cc(/C=N/NC(=O)c2ccc(-n3cccc3)cc2)ccc1O	0	0	0	0	0	0
Cc1ccc(NC(=O)/C=C/C(=O)O)c([N+](=O)[O-])c1	0	?	0	0	0	0
O=C(CN1C(=O)NC2(CCCC2)C1=O)OCc1cccc(Br)c1	-	0	0	-	-	0
O=C(NCC(Cl)c1ccc2ccccc2c1)c1c(F)cccc1F (configuration not stated)	0	0	0	0	33	0[0.00184 µM]
Cc1ccc(NC(=O)c2cc(S(=O)(=O)N3CCc4ccccc43)cn2C)cc1	0	?	0	0	0	?
Cc1ccc(OCc2cc(C(=O)N(C)Cc3cc(C4CC4)n[nH]3)no2)cc1C	0	0	0	0	0	0
CCCS(=O)(=O)N1CCC(C(=O)NCCCOCC)CC1	0	15µM	0	0	0	0
CCOC(=O)c1c(-c2ccco2)csc1NC(=O)COC(=O)c1cnc(C)cn1	-	0	0	-	-	0
Cc1nnc(C)n1/N=C/c1cc(Br)cc(Br)c1O	0	?	0	0	0	?
COc1cc2nc(SCc3ccc(Cl)cc3Cl)n(Cc3cccs3)c(=N)c2cc1OC	?	13µM	0	0	0	?
CCCCCn1nc(C(=O)N(CC)c2c(N)n(CCCC)c(=O)[nH]c2=O)c2ccccc2c1=O	-	-	0	-	-	-
CC(=O)Nc1ccc(NC(=O)C(C)OC(=O)CCN=C2NS(=O)(=O)c3ccccc32)cc1 (configuration not stated)	0	0	0	0	0	0
O=C(COC(=O)CNC(=O)c1ccc(Cl)cc1)Nc1ccc2c(c1)OCCO2	0	0	0	0	0	0
O=C(CN1C(=O)NC2(CCCCC2)C1=O)Nc1ccccc1N1CCCC1	-	0	0	-	-	0
O=C(C1=C[C@H](C2CC2)C[C@H](OCc2ccc(CO)cc2)O1)N1CCN(Cc2ccc3c(c2)OCO3)CC1	0	?	0	0	0	?
CCO[C@@H]1OC(C(=O)N2CCOCC2)=C[C@H](c2coc3ccccc3c2=O)[C@H]1CCCO	0	0	0	0	0	0
CCOC(=O)C1=CN(Cc2cccc(F)c2)S(=O)(=O)N(C)C1CCc1ccccc1 (configuration not stated)	-	-	0	-	-	-
Cc1cccc(Nc2nnc(SCC3CCCCO3)s2)c1 (configuration not stated)	0	?	0	49	36	0
O=C1CN(C(=O)CCCc2c[nH]c3ccccc23)c2ccccc2N1	?	-	0	0	0	9.28µM
CCOc1ccc(-n2cc(C(=O)c3cc(Cl)ccc3O)cc(C#N)c2=O)cc1	-	?	0	0	0	0
SMILES	NS1 function inh	Pf growth 96h	SARS PLP yeast	Shiga toxin inh	CHX counter	Pf growth 48h
COc1ccc(OC)c(NC(=O)c2ccc3c(c2)OCO3)c1	0	?	0	-	24	0
Cc1cc(N2CCCC2)nc2ccc(NC(=S)NC(C)C)cc12	-	0	0	0	0	10.4µM
Cc1c(C(=O)N2CCCC2)c(S(=O)(=O)N2CCN(c3ccccc3F)CC2)c(C)n1C	0	0	0	0	0	0
CCOC(=O)CC(NC(=O)Cn1nnc(-c2ccccc2Cl)n1)c1ccc(OC)cc1 (configuration not stated)	-	0	0	0	0	0
CCCCN1CCN=C1Nc1ccccc1	0	0	0	0	0	0
COc1ccccc1NC(=O)NCCCl	0	0	0	0	0	0
O=C(Nc1cccnc1)C1(c2ccc(Cl)cc2)CCCC1	0	?	0	0	0	-
COc1cccc(NC(=O)Nc2ccc(CC(=O)O)cc2)c1	0	2.33µM	0	0	0	0

Screening results deposited in PubChem BioAssay by National Center for Advancing Translational Sciences (NCATS).
